Rows were chosen to be rich in hits. Some 3.5% of all compounds tested hit in one or more screens of this group.
FBW7 act: FBW7 E3 ligase activators, primary screen, biochemical, AlphaScreen, human; 0.13% of 650,000 active; normalized activity (activation), % at 26.1 µM; F-box/WD repeat-containing protein 7 (Homo sapiens), Q969H0; AID 1259310, 2017; AlphaScreen FBW7–phospho-cyclin E peptide binding, activator screen; in the data active means normalized activity above about 1.9%;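 further: purified mutant Fbw7 with reduced substrate affinity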
GPR151 activ: activators of human GPR151, primary screen, cell-based, PathHunter beta-arrestin, luminescence. G-protein coupled receptor 151 (Homo sapiens), Q8TDV0. PathHunter beta-arrestin GPR151 cells. activation, % at 11.2 µM. 1% of 650,000 active; in the data active means activation above about 4.9%;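 further: 0% = median of compound wells and 100% = cells with positive control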
MITF inh: MITF inhibitors, primary screen, biochemical, AlphaScreen, human; Microphthalmia-associated transcription factor (Homo sapiens), O75030; AlphaScreen MITF homodimerization, bead proximity signal; inhibition, % at 2.6 µM; 0.91% of 650,000 active; in the data active means inhibition above about 50%;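 further: 0% = vehicle wells with protein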
Target sequence (O75030 whole entry, looked up): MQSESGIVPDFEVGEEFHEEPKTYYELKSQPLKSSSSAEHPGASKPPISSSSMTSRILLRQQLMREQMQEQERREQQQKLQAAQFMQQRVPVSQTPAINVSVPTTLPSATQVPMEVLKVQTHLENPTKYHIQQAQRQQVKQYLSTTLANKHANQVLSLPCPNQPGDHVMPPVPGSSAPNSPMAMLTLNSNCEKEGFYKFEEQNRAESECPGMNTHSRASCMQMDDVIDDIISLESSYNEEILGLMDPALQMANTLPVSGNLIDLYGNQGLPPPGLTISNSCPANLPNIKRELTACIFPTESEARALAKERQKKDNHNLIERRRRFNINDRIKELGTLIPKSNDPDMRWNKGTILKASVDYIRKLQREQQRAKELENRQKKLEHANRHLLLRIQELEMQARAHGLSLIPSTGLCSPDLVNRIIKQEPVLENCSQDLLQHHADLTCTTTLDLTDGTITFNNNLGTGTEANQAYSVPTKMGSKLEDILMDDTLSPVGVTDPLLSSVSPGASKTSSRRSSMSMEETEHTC
TEAD-YAP inh: TEAD-YAP interaction inhibition, primary screen, TEAD-YAP interaction inhibitor project, luminescence, HEK-TIYL cells; TEAD-Gal4/YAP UAS-luciferase luminescence; inhibition, % at 9.12 µM; 1.4% of 640,000 active; AID 1259422, 2018; in the data active means inhibition above about 32%;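 further: 0% = median of test compound wells and 100% = reference inhibitor wells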
The depositor's hits bear a star; . = not tested or not shown.

SMILES	FBW7 act	GPR151 activ	MITF inh	TEAD-YAP inh
COc1ccc(N2C(=O)/C(=C\C=C\c3ccco3)C(=O)NC2=S)cc1	0	-1	77*	-1
COc1ccc(-c2nc(Nc3ccc(N4CCOCC4)cc3)c3ncn(-c4ccsc4)c3n2)cc1	0	2	3	38*
Cc1ccccc1OCC(=O)NNC(=O)Nc1ccc(Cl)cc1	1	0	-4	59*
CCc1cc(N2C3CCC2CC(O)(c2ccc(F)cc2)C3)n2ncnc2n1 (stereo unspecified)	0	0	14	0
O=C(Nc1nc2ccc(NC(=O)C34CC5CC(CC(C5)C3)C4)cc2s1)C1CCCCC1	0	-2	21	53*
Cc1ccc2c(c1)sc1nc(-c3ccccc3)cn12	2.4*	-7	-20	96*
CNc1nc(-c2ccc3c(c2)CC(C)N3S(C)(=O)=O)cs1 (stereo unspecified)	0	-1	-2	44*
CN(C)S(=O)(=O)c1ccc(S(=O)(=O)NCc2ccncc2)cc1	0	1	-12	43*
Cc1ccnc2c(N3C(=O)C4CC=C(Cl)CC4C3=O)cccc12 (stereo unspecified)	0	0	-1	-5
CC(=O)c1ccc2c(c1)C1C=CCC1C(C(=O)O)N2 (stereo unspecified)	0	-2	79*	5
CCOC(=O)C(C)Oc1cc(OC(C)C(=O)OCC)c2c3c(c(=O)oc2c1)CCCC3 (stereo unspecified)	0	-1	6	16
Nc1ccc(-c2nc3cc4ccccc4cc3[nH]2)cc1	0	0	-1	35*
O=C(Nc1ccc(N2CCCCC2)cc1)c1ccc(Br)o1	0	-8	25	49*
COC1COC(=O)[C@@H](C)NC(=O)C/C=C/[C@H](C)[C@@H](OC)COC(=O)C/C=C/[C@@H]1C (stereo partly specified)	0	1	-3	.
Cc1ccc(S(=O)(=O)/N=C2/C=C(Sc3ncn[nH]3)C(=O)c3ccccc32)cc1	0	-1	-6	98*
Oc1ccc(CCNc2nc(NC3CCC(O)CC3)nc3c2ncn3-c2ccsc2)cc1 (stereo unspecified)	0	-2	-4	48*
Oc1c(CN2CCOCC2)cc(Cl)c2cccnc12	0	-1	64*	50*
COc1cccc(NC(=O)c2ccc(NC(C)=O)cc2)c1	1	1	11	-23
O=C1OC(c2ccc(Cl)cc2)=C/C1=C\c1ccco1	0	0	53*	-9
COc1ccccc1C(=O)N1CCN2C(=O)[C@H](Cc3ccccc3)N(C)C(=O)[C@H]2C1	1	-1	4	-1
Cc1ccc(CNC(=O)C(Cc2ccc([N+](=O)[O-])cc2)N2C(=O)c3ccccc3C2=O)cc1 (stereo unspecified)	0	-1	18	6
CC(C)(C)OCC(O)CN1CCN(C(=O)c2ccccc2)CC1 (stereo unspecified)	0	-2	43	-12
CCOc1ccc(CC(=O)NCc2ccccc2)cc1	0	1	-2	37*
O=C(c1cnc(N2CCN(c3ccccn3)CC2)c2ccccc12)N1CCN(Cc2ccc3c(c2)OCO3)CC1	0	2	0	57*
Cc1cccc(-n2ncc3c(N(C)C4CCCCC4)ncnc32)c1	0	1	-17	97*
SMILES	FBW7 act	GPR151 activ	MITF inh	TEAD-YAP inh
O=C(Nc1nc2ccccc2[nH]1)c1ccc([N+](=O)[O-])cc1Cl	0	-6	3	18
CCCCOc1ccc(NC(=O)C(=O)NC)cc1	1	-1	19	-8
NC(=O)COC(=O)c1ccc2ccccc2n1	0	2	-9	4
CCC1Oc2ccc(C)cc2N(CC(=O)O)C1=O (stereo unspecified)	0	0	2	1
O=S1(=O)CCC(NC(=S)Nc2ccc(OC(F)F)cc2)C1 (stereo unspecified)	0	0	-8	41*
COc1ccc(NC(=O)c2ccc3c(=O)n(-c4ccccc4)c(SCc4nc5ccccc5[nH]4)nc3c2)cc1OC	2	1	14	9
COCCN1CCN(Cc2nc(Nc3ccccc3)c3ccccc3n2)CC1	0	-1	0	-5
Cn1ccc2cc(Nc3nccc(-c4cncc(N5CCOCC5)c4)n3)ccc21	-1	-1	21	81*
Cc1nc2ncccn2c1-c1csc(Nc2cccc(Cl)c2C)n1	0	1	3	38*
Cc1ccc(C)n1CCCC(=O)Nc1ccc2c(c1)OCCO2	0	1	-1	59*
O=C1NC(=S)NC(=O)C1=CN1CCCc2ccccc21	2.5*	0	31	14
N#C/C(=C\c1cccc(Cl)c1Cl)c1nn(CCO)c(N)c1C#N	0	1	9	49*
N[C@@H](Cc1ccc(F)cc1)c1nc2ccc(-c3cn[nH]c3)cc2c(=O)[nH]1	-1	-3	-6	85*
Cc1ccccc1C(=O)NCc1ccc(S(N)(=O)=O)cc1	0	2	8	-1
Cc1csc(NC(=O)Cn2c(=O)oc3cc(S(=O)(=O)N4CCCC4)ccc32)n1	0	0	14	4
COc1cc(/C=N/Nc2snc(SC)c2C#N)cc(OC)c1OC	0	-1	2	34*
N=C1c2ccccc2CN1CC(=O)c1ccc(-c2ccccc2)cc1	0	-3	-6	80*
COc1cc(-c2c(OC)cccc2OC)cc2c1OCCN(C(=O)c1n[nH]c3c1CCC3)C2	1	0	9	3
COC(=O)CN1C(=O)C2(OCCCO2)c2cc(C)ccc21	0	1	6	1
COc1cccc(S(=O)(=O)NCC2CCN(C(=O)NC(C)(C)C)CC2)c1	0	-1	-18	5
OCCNc1nc(Nc2ccc(-n3ccnc3)cc2)nc2c1ncn2-c1ccsc1	0	1	4	47*
CCN1/C(=C/c2scc(-c3ccccc3)[n+]2C)C=Cc2cc(C)ccc21	-1	4	9	80*
CCc1sc(NC(=O)CN2CCCC2)nc1-c1ccccc1	0	1	5	22
COc1cccc(Nc2ncnc3c2cnn3-c2ccc(Cl)cc2)c1	0	-1	-6	1
COc1ccc(Nc2cc(-c3cncc(-c4ccccc4)c3)nc(C)n2)cc1	0	0	-1	50*
COC(=O)c1c(NC(=O)CCN2CC(C)OC(C)C2)sc2c1CCCC2 (stereo unspecified)	0	1	-16	1
Cn1c(=O)c(=O)n(C)c2cc(S(=O)(=O)N3CCc4ccccc43)ccc21	0	0	14	-3
CCOCCCn1c(=S)[nH]c2cc(C(=O)NC3CCCCCC3)ccc2c1=O	0	0	0	-5
Cc1[nH]c2ccccc2c1C(Nc1nccs1)c1ccc(F)cc1 (stereo unspecified)	0	0	4	-28
COc1ccc(-c2noc(CN3CCCC(OCc4ccccc4)C3)n2)c(OC)c1OC (stereo unspecified)	0	-1	5	-8

Bioassay records: PubChem BioAssay, The Scripps Research Institute Molecular Screening Center
